# High-throughput results deposited in PubChem by several laboratories.
# Efflux pump mplx = antifungal efflux pump inhibition, Nile Red retention | S. cerevisiae Candida pump triplex | inhibition, % at 10 µM | hit rate 0.44% among 330,000;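 active means plate passing quality check with inhibition over a set limit, or well fluorescence over plate mean plus 4 SD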;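 further: Nile Red retained in pooled yeast measured as flow cytometry median fluorescence; higher means more Nile Red kept so more efflux inhibition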
# MLLE-PAM2 inh = blocks PAM2 peptide binding to the PABP1 MLLE domain; P11940; GST-MLLE / FITC-PAM2 fluorescence polarization; inhibition, % at 20 µM; hit rate 0.36% among 360,000; in the data active means inhibition above about 35%, passing the limit was not always enough
# PABP polyA inh = blocks human PABP binding to poly(A) RNA; hit rate 1% among 290,000; fluorescence polarization; AID 2014; inhibition, % at 35 µM;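 further: calls also rest on retests at 20 µM and on dose response follow-up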
# eIF4H inh = inhibitors of RNA binding by human eIF4H; eIF4H fluorescence polarization binding assay; hit rate 0.94% among 290,000; Q15056; inhibition, % at 35 µM;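 further: calls also rest on retests at 20 µM and on dose response follow-up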
# ALR H2O2 inh = human ALR oxidase inhibition via reduced H2O2 | P55789 | purified ALR, DTT oxidation, H2O2 HRP-luminol luminescence | inhibition, % (test concentration not listed) | hit rate 3.8% among 290,000;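 active means mean replicate inhibition above about 79%, with every replicate also reaching it, limit read from the data; inconclusive means only one of the two criteria met; inactive means mean below limit and not every replicate reaching it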
# Target sequence (P55789 whole entry, looked up): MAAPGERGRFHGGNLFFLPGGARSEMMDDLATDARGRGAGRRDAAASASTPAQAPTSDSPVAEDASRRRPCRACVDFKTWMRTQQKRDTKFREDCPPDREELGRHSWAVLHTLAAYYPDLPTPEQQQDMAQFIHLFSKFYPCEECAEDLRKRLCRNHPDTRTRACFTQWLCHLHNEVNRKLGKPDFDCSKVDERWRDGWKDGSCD
# UBC9 SUMO inh = SUMOylation inhibition. P63279. HTRF SUMOylation assay, SAE1/SAE2 + UBC9, in vitro. inhibition, % at 35 µM. hit rate 0.36% among 290,000. AID 2006; in the data active means inhibition above about 50%, passing the limit was not always enough; inconclusive means no clear call, values can overlap the other calls
# Target sequence (P63279 whole entry, looked up): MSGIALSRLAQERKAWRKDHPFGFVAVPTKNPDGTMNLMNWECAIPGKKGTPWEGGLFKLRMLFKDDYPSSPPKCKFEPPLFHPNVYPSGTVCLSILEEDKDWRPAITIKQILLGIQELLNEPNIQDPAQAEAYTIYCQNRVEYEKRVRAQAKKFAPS
# Hits are given with their value; i = inactive; ? = inconclusive; nt = no result given; + = active, no number. This is a sample that favours compounds with a hit; in the whole collection about 4.7% have one here. Unless noted, how the calls were made is not given here.
SMILES,Efflux pump mplx,MLLE-PAM2 inh,PABP polyA inh,eIF4H inh,ALR H2O2 inh,UBC9 SUMO inh
COc1ccc(-c2nc(C)ncc2-c2csc(C)n2)c(O)c1,i,i,+,73.0,nt,i
C=CC[C@H](CC(=O)N[C@H](CO)Cc1ccccc1)C(=O)N[C@@H](COC(=O)[C@H](CC=C)CC(=O)OC(C)(C)C)Cc1c[nH]c2ccccc12,i,i,nt,nt,i,nt
CCC(C)(C)c1ccc(OC(=O)c2cccnc2Cl)cc1,i,i,i,i,i,i
Cc1nnc(SCC(=O)N(C)CC(=O)Nc2ccccc2Cl)s1,i,i,nt,nt,i,nt
O=C1c2ccc([N+](=O)[O-])cc2NC(c2ccco2)N1/N=C/c1ccco1 (stereo not given),i,i,i,56,i,i
O=c1[nH][nH]c(-c2ccccc2)c1-c1ccccc1,nt,i,nt,nt,nt,nt
C=CCn1c(-c2cc(OC)cc(OC)c2)n[nH]c1=S,i,i,i,i,96,i
CC(=O)Nc1ccc(N=Nc2ccc(O)cc2)cc1,i,i,i,i,99,i
N#CC1=C(N)NC(SCc2ccc(Br)cc2)=C(C#N)C12CCCCC2,i,i,i,i,i,i
CC(=O)NC1=C(Nc2ccc(N(C)C)cc2)C(=O)c2ccccc2C1=O,i,i,i,i,100,i
Cc1ccc2nc(SCC(=O)Nc3ccc4c(c3)OCCO4)[nH]c2c1,i,i,i,i,i,i
CCC(CC)Nc1ccc(C(CC(N)=O)NC(=O)Cc2cccc3ccccc23)cc1[N+](=O)[O-] (stereo not given),i,i,38.5,i,i,i
C[C@@H]1CN([C@H](C)CO)C(=O)CCCn2nncc2CO[C@H]1CN(C)Cc1ccccc1C(F)(F)F,nt,i,nt,nt,nt,nt
O=C(CN1CCOCC1)N1c2ccccc2Sc2ccccc21,i,i,i,i,i,i
Cc1cccc(C(=O)NCCC(=O)Nc2nc(C)c(Cc3ccc4c(c3)OCO4)s2)c1,i,i,76.6,+,i,i
Cc1nc2c(C)cccc2cc1C(=O)N/N=C/c1ccc(O)cc1,i,i,i,i,99.4,i
COc1ccc(C)c(-n2c(=O)n(Cc3ccccc3)c(=O)c3[nH]cnc32)c1,i,i,i,i,i,i
CCN(CCCNC(=O)CN(C)S(=O)(=O)c1cccc2nsnc12)c1ccccc1,i,i,i,i,95.3,i
O=C(Nc1ccccc1N1CCOCC1)c1cc2ccccc2o1,i,i,i,i,i,i
O=C(CCS(=O)(=O)c1ccc(Br)cc1)N1CCCCCC1,i,i,i,94,i,i
CNc1ccc(Br)cc(C(=O)/C=C/c2cccc(OC)c2OC)c1=O,i,i,i,i,i,i
C=CCOC(=O)N1CCC2CC1c1cc(-c3cccc(C)c3)ccc12 (stereo not given),nt,i,nt,nt,nt,nt
Cc1ccc(Cl)c(OCCN2CCc3ccccc3C2)c1,i,i,i,i,i,i
Cc1ccc(NC(=O)CSc2nnc(C)c(=O)n2N)cc1Cl,i,i,i,i,i,i
COc1cccc(CNC(=O)CCNC(=O)N2CCn3c2nc2ccccc23)c1,i,i,i,i,97.9,i
SMILES,Efflux pump mplx,MLLE-PAM2 inh,PABP polyA inh,eIF4H inh,ALR H2O2 inh,UBC9 SUMO inh
Cc1cc(C)c(S(=O)(=O)N2CCN(CCN3C(=O)c4cccc5cccc(c45)C3=O)CC2)cc1[N+](=O)[O-],nt,nt,i,i,nt,i
NS(=O)(=O)c1ccc(-c2ccc(C=O)o2)cc1,i,i,i,i,i,i
CCN(CC)Cc1c(-c2ccccc2)[nH]c2ccc(C)cc2c1=O,i,i,i,i,96.6,i
COc1ccc2c(COC(=O)[C@H](C)NS(=O)(=O)c3ccccc3F)cc(=O)oc2c1,i,i,nt,nt,i,nt
O=C1CCC(C(=O)Nc2ccccc2N2CCOCC2)=NN1,i,i,i,i,i,i
CCOc1ccc(C2C(C#N)=C(N)SC(N)=C2C#N)cc1OC,i,nt,?,?,nt,i
COc1ccc2nc3cc(Cl)ccc3c(Nc3cc(CN4CCCC4)c(O)c(CN4CCCC4)c3)c2n1,i,i,?,i,99,i
COc1ccc(/C=C2\SC(=S)N(CCCC(=O)Nc3ccccc3C(=O)O)C2=O)cc1OC,i,i,34,i,nt,i
O=C(NNC(=O)c1ccncc1)Nc1ccc([N+](=O)[O-])cc1,i,i,58,i,i,i
COc1ccc(OC)c(C2Nc3ccccc3NC3=C2C(=O)CC(C)(C)C3)c1 (stereo not given),i,i,i,?,99,i
COc1ccc([C@H]2CC(=O)C=C(c3cccc(C(C)C)c3)C2)cc1OC,i,i,nt,nt,i,nt
O=C(NCc1ccccc1CN1CCCC1)C1CCN(C(=O)c2ccc(Cl)cc2)CC1,nt,i,nt,nt,nt,nt
COc1ccc(S(=O)(=O)N2CC(=O)Nc3ccccc32)cc1C,i,i,i,i,i,i
COc1ccccc1NC(=O)Cn1c([N+](=O)[O-])cnc1C,i,i,i,i,i,i
Cc1ccc(CN2CCN(Cc3cnc(N4CCOCC4)s3)CC2CCO)cc1 (stereo not given),i,i,i,i,i,i
CC1CCCN(CCC(=O)c2ccc(Br)cc2)C1 (stereo not given),i,i,i,i,98.8,i
N#C/C(=N\Nc1ccc(F)cc1)C(=O)C1CC1,i,i,i,i,98,i
CC1=C(C(=O)O)N2C(=O)C(NC(=O)c3ccc(F)cc3)C2SC1 (stereo not given),i,42.8,nt,nt,i,nt
CC1Cc2nc(SCC(=O)Nc3ccc4c(c3)OCCO4)n(C)c(=O)c2S1 (stereo not given),i,i,i,i,94,i
COC(=O)[C@]1(C)N[C@H](CN(C)C(=O)c2ccccc2)[C@@H]2C(=O)N(C)C(=O)[C@@H]21,i,i,nt,nt,i,nt
C=CCn1c(=N)c(C(=O)NCCCOC)cc2c(=O)n3cccc(C)c3nc21,i,i,i,i,i,i
COc1ccc(-c2csc(C3=C(O)CN(CCCN4CCCC4=O)C3=N)n2)cc1OC,i,i,i,i,96,i
CCCCC/C(=N\NC(=O)CCC(=O)NCc1ccccc1)c1ccccc1,i,i,i,i,i,i
COC(=O)CSc1nc(SC)nc2c1sc1nc(-c3ccco3)c3c(c12)CC(C)(C)OC3,nt,i,nt,nt,nt,nt
Cc1cccc(CSC2=NCCN2C(=O)c2ccco2)c1,i,i,i,i,96.5,i
SMILES,Efflux pump mplx,MLLE-PAM2 inh,PABP polyA inh,eIF4H inh,ALR H2O2 inh,UBC9 SUMO inh
COc1ccc(NS(=O)(=O)c2ccc(N3CCOCC3)c(N)c2)cc1,i,i,nt,nt,i,nt
CCOC(=O)NNC(=O)c1[nH]c2ccc(Br)cc2c1-c1ccccc1,i,i,i,i,i,i
Cc1ccc(NC(=S)NNC(=O)c2cn(C)nc2C)cc1,i,i,i,i,96.7,i
CCn1c(SCc2ccc(C(=O)Nc3nccs3)cc2)nnc1-c1ccc(NC(C)=O)cc1,i,i,i,i,98.8,i
C[C@H](CO)N1C[C@H](C)[C@H](CN(C)C(=O)Cc2ccncc2)Oc2ncc(Br)cc2C1=O,nt,i,nt,nt,nt,nt
O=C(OCc1cc(=O)n2c(n1)sc1ccccc12)c1ccc(O)cc1,i,i,i,79.3,i,i
N#CC1=C(N)NC(SCC(=O)Nc2ccc(Br)cc2)=C(C#N)C12CCCCC2,i,i,i,i,97.4,i
